Results filed as inconclusive are left out. Activity calls are given as the source filed them. Calls come from the whole dose curve; as a rule, active = well fitted curve in the direction sought with a large enough effect; inconclusive = small, poorly fitted or top-dose-only effect, or another doubt; inactive = no such curve, though single readings can be large; an effect the other way counts as inactive or inconclusive.
Tests used:
[1] = target: Cytochrome P450 3A7 (Homo sapiens) (UniProt P24462); assay: Cytochrome P450 family 3 subfamily A member 7 (CYP3A7) small molecule antagonists: luciferase biochemical qHTS assay (AID 1963596); conditions: P450-Glo CYP3A7 enzyme luminescence, 1 h; series mostly up to 57.4 µM; note: % is set by controls: 0 for no effect and ±100 for the full control effect; nearly all actives have a fitted effect of over 40% in size
Cytochrome P450 3A7 (Homo sapiens), sequence (P24462 whole entry, looked up): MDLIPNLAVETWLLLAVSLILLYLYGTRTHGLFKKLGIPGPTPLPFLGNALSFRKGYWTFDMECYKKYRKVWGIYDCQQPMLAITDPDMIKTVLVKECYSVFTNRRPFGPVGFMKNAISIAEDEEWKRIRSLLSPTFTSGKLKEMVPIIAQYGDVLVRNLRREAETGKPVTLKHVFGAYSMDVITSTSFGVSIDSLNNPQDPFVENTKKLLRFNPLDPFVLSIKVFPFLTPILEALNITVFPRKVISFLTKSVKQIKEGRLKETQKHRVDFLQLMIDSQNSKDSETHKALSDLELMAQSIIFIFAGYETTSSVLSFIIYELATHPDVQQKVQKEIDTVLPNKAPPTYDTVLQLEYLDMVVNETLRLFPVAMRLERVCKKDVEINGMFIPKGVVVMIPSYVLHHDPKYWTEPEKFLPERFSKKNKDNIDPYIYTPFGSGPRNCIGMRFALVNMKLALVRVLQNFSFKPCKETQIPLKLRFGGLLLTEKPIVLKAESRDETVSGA
Outline: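 Compounds were screened in qHTS format for interference with CYP3A7 turnover of a proluciferin substrate. Reactions ran 1 h at room temperature after NADPH regeneration solution was added, then luciferin product was detected by luminescence.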

[2] = Viability qHTS for spleen associated tyrosine kinase inhibitor (SYKi) naive MV4-11 cells (AID 1963823); conditions: MV4-11 AML viability, CellTiter-Glo luminescence, 72 h; series mostly up to 45 µM; note: nearly all actives have a fitted effect of over 40% in size; note: potency is the fitted concentration of half-maximal effect
Outline: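 In this viability screen, compounds acted on SYK inhibitor naive MV4-11 cells for three days (72 hr, 37 C). Remaining viable cells were measured by CellTiter-Glo luminescence following a 10 min room-temperature development.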

[3] = Cellular viability qHTS for adrenocortical cancer (ACC) cell line SW-13 (AID 1963989); conditions: SW-13 ACC cells viability, CellTiter-Glo, 48 h; activity (max response): stronger effect = lower value; note: nearly all actives have a fitted effect of over 65% in size; note: potency is the fitted concentration of half-maximal effect;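 for activity (max response): cells grown in serum-free medium with ITS supplement; % is set by controls: 0 for no effect and ±100 for the full control effect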
Outline: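 SW-13 cells in ITS-supplemented serum-free DMEM were plated overnight, then exposed for 48 h at 37C to compound titrations (up to 46 uM final). Viability was read by CellTiter-Glo luminescence; four-parameter logistic fits gave IC50 and efficacy.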

[4] = Quantitative highthroughput screen to assess conditional lethalithy of SEM cells grown in Human Plasma-Like Medium with dialyzed fetal bovine serum (HPLM+ds) (AID 1963882); conditions: SEM B-ALL cells in HPLM+ds, CellTiter-Glo viability, 48 h; series mostly up to 45.8 µM; note: nearly all actives have a fitted effect of over 35% in size; note: potency is the fitted concentration of half-maximal effect
Outline: (§1)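 Each medium arm—HPLM with 10% dialyzed FBS, or RPMI1640 with 5 mM glucose and 10% untreated or dialyzed FBS—was screened against an 11-point, 3-fold compound titration for 48 h at 37 °C, with CellTiter-Glo luminescence as endpoint.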

[5] = Quantitative highthroughput screen to assess conditional lethalithy of SEM cells grown in RPMI1640 with unreated serum (RPMI+s) (AID 1963883); conditions: SEM B-ALL cells, CellTiter-Glo viability, 48 h; series mostly up to 45.8 µM; note: nearly all actives have a fitted effect of over 35% in size; note: potency is the fitted concentration of half-maximal effect;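 for Viability: 100% = DMSO wells and 0% = empty wells without cells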
Outline: as §1

[6] = Cellular viability qHTS for adrenocortical cancer (ACC) cell line NCI-H295R (AID 1963990); conditions: CellTiter-Glo ATP luminescence, 48 h; series mostly up to 46.1 µM; note: nearly all actives have a fitted effect of over 60% in size; note: potency is the fitted concentration of half-maximal effect
Outline: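 Luminescent ATP read-out (CellTiter-Glo, 20 min RT) after 48 h drug exposure of NCI-H295R cells; a titration up to 46 uM final. Data normalized to doxorubicin (100% inhibition) and DMSO (0%); 4-parameter fit gives IC50, max response.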

[7] = Quantitative highthroughput screen to assess conditional lethalithy of NOMO1 cells grown in RPMI1640 with untreated serum (RPMI+s) (AID 1963876); conditions: NOMO1 AML cells in RPMI+serum, CellTiter-Glo viability, 48 h; series mostly up to 45.8 µM;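 note: 100% = DMSO wells and 0% = empty wells without cells; nearly all actives have a fitted effect of over 35% in size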
Outline: as §1

[8] = Quantitative highthroughput screen to assess conditional lethalithy of NOMO1 cells grown in RPMI1640 with dialyzed fetal bovine serum (RPMI+ds) (AID 1963877); conditions: NOMO1 in RPMI+dialyzed FBS viability, ATP luminescence, 48 h; series mostly up to 45.8 µM;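 note: 100% = DMSO control wells and 0% = empty wells; nearly all actives have a fitted effect of over 30% in size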
Outline: as §1

[9] = Quantitative highthroughput screen to assess conditional lethalithy of P12 Ichikawa cells grown in Human Plasma-Like Medium with dialyzed fetal bovine serum (HPLM+ds) (AID 1963879); conditions: ATP luminescence, 48 h; Potency: viability; series mostly up to 45.8 µM; note: nearly all actives have a fitted effect of over 35% in size
Outline: as §1

[10] = Quantitative highthroughput screen to assess conditional lethalithy of P12 Ichikawa cells grown in RPMI1640 with dialyzed fetal bovine serum (RPMI+ds) (AID 1963880); conditions: ATP luminescence, 48 h; Potency: P12-Ichikawa viability; series mostly up to 45.8 µM
Outline: as §1

[11] = Quantitative highthroughput screen to assess conditional lethalithy of P12 Ichikawa cells grown in RPMI1640 with untreated serum (RPMI+s) (AID 1963881); conditions: ATP luminescence, 48 h; Potency: viability; series mostly up to 45.8 µM
Outline: as §1

[12] = Quantitative highthroughput screen to assess conditional lethalithy of SEM cells grown in RPMI1640 with dialyzed fetal bovine serum (RPMI+ds) (AID 1963884); conditions: SEM B-ALL cells, RPMI+dialyzed FBS, CellTiter-Glo viability, 48 h; series mostly up to 45.8 µM
Outline: as §1

[13] = Viability qHTS for spleen associated tyrosine kinase inhibitor (SYKi) drug resistant MV4-11 cells (AID 1963824); conditions: SYKi-resistant MV4-11 viability, CellTiter-Glo, 72 h; series mostly up to 45 µM; note: nearly all actives have a fitted effect of over 35% in size
Outline: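 CellTiter-Glo luminescence, read 10 min after reagent addition, reports viability after a 72 hr compound exposure. Cells are an MV4-11 line made resistant to SYK inhibition, seeded at 500 per well onto compound-containing plates.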

[14] = Quantitative highthroughput screen to assess conditional lethalithy of NOMO1 cells grown in Human Plasma-Like Medium with dialyzed fetal bovine serum (HPLM+ds) (AID 1963878); conditions: NOMO1 AML cells in HPLM+ds, CellTiter-Glo viability, 48 h; series mostly up to 45.8 µM
Outline: as §1

COc1cc(C)nc(-n2nc(C)cc2OC)n1
inactive: Potency [1] | Potency [2] | activity (max response) [3] 11%

Cc1c(Nc2ncccc2C(=O)O)cccc1C(F)(F)F
inactive: Potency [1] | Potency [2] | activity (max response) [3] -9.06%

c1ccc2c(-c3cnn4cc(-c5ccc(N6CCNCC6)cc5)cnc34)ccnc2c1
active: Potency [2] 0.525 µM | Potency [4] 2.64 µM | Potency [5] 5.26 µM | Potency [3] 3.98 µM | Potency [6] 3.16 µM
inactive: Potency [1]

COc1cc(OC)c(C(=O)CCCN2CCCC2)c(OC)c1
inactive: Potency [1] | Potency [2] | Potency [7] | Potency [8] | Potency [9] | Potency [10] | Potency [11] | Potency [4] | Potency [5] | Potency [12] | Potency [6]

[Cl][In]([Cl])[Cl]
active: Potency [3] 35.5 µM
inactive: Potency [1] | Potency [2]

O=C(O)Cn1cnnn1
inactive: Potency [1] | Potency [2] | Potency [13] | Potency [6]

CN(c1nccc(=O)[nH]1)C1CCN(c2nc3ccccc3n2Cc2ccc(F)cc2)CC1
inactive: Potency [1] | Potency [2] | Potency [7] | Potency [8] | Potency [14] | Potency [9] | Potency [10] | Potency [11] | Potency [5] | Potency [12] | activity (max response) [3] 5.56% | Potency [6]

CN(C)C/C=C(/c1ccc(Br)cc1)c1cccnc1
inactive: Potency [1] | Potency [2] | activity (max response) [3] 3.23%

CNCCC(Oc1ccccc1OC)c1ccccc1 (stereo unspecified)
inactive: Potency [1] | Potency [2] | Potency [13] | Potency [6]

OC(CN1CCC(Cc2ccc(F)cc2)CC1)c1ccc(Cl)cc1 (stereo unspecified)
inactive: Potency [1] | Potency [7] | Potency [14] | Potency [9] | Potency [10] | Potency [11] | Potency [4] | Potency [5] | Potency [12] | activity (max response) [3] -8.69% | Potency [6]
active: Potency [2] 5.31 µM

From PubChem BioAssay (NCATS)
